Source: PubChem (National Center for Advancing Translational Sciences (NCATS))
D2 antag – antagonizes the human D2 dopamine receptor; HEK293 TREx D2 cells, calcium flux, dopamine EC80; actives 2% (n = 340,000); inhibition, % at 10 µM; AID 485344; in the data active means inhibition above about 30%; inactive means below that, where a call was filed
Target sequence (P14416 whole entry, looked up): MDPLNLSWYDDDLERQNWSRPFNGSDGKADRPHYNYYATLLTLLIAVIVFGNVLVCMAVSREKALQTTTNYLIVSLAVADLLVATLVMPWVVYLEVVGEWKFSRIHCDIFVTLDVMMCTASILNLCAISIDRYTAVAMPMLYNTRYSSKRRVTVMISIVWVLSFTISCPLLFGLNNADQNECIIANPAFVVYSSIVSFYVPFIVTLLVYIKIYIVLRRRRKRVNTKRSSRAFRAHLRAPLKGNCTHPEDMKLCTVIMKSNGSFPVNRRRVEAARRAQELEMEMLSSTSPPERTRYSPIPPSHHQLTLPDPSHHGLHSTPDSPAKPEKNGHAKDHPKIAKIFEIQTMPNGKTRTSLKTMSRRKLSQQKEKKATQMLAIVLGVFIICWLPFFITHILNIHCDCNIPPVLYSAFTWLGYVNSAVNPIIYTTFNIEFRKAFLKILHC
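Measurement of antagonist activity uses fluorescent calcium dye in inducible HEK293 T-REx D2 cells: 10 s baseline, compound addition with 180 s read, EC80 dopamine addition with a further 180 s read.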
D2 ag-1 – agonists of human D2 dopamine receptor; activation, % at 2 µM; HEK293 T-REx D2 cells, calcium flux agonist mode; actives 0.53% (n = 340,000);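 active means activation over 3 SD above normal in the single-dose calcium agonist read, cut at about 30% in these data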
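Agonism is scored from calcium flux in a force-coupled, inducible HEK293 cell line expressing D2, read kinetically for 180 s after compound addition against dopamine controls.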
D2 PAM-1 – positive allosteric modulators of human D2 dopamine receptor; actives 0.34% (n = 340,000); HEK293 T-REx D2, calcium flux, EC20 dopamine potentiation; P14416; AID 485347; potentiation, % at 10 µM;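 active means potentiation over 3 SD above the plate norm, cut at about 30% in these data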
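Potentiation of an EC20 dopamine calcium response measured kinetically over 180 s, after a preceding 180 s compound-only read flagging agonists. Cells: inducible Hek293 Trex D2 line, 4000/well, cultured overnight at 30 C before dye loading.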
D2 PAM-2 – positive allosteric modulators of human D2 dopamine receptor; AID 624464; P14416; DiscoveRx D2 beta-arrestin cells, luminescence, 90 min; 100% = 57 uM dopamine signal; actives 0.23% (n = 360,000); potentiation, % (no concentration beside the values); in the data active means potentiation above about 50%; inconclusive means mostly about 30% to 49%
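PathHunter beta-arrestin assay in DiscoveRx D2 cells. Compounds were added with an EC20 of dopamine (50 nM final) for 90 min at 37 deg C. Luminescence was read 1 h after detection reagent, with 57 uM dopamine as the EC100 control.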
D2 ag-2 – agonists of human D2 dopamine receptor (beta-arrestin); DiscoveRx PathHunter D2 beta-arrestin, luminescence, 90 min; 100% = 57 uM dopamine signal; activation, % (test concentration not listed); actives 0.084% (n = 360,000); AID 624465; in the data active means activation above about 40%; inconclusive means between about 15% and that limit
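Agonist mode: compounds alone added to overnight-plated D2 PathHunter cells for 90 min at 37 C, with 57 uM final dopamine (EC100) defining full response. Beta-arrestin recruitment detected by chemiluminescent reagent, read after 1 h at ambient temperature.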
Numbers stand for hits; i = inactive; ? = inconclusive; nt = not tested or not shown. In the library only some 2.4% were active in any assay of this set; here they are far more common.

SMILES | D2 antag | D2 ag-1 | D2 PAM-1 | D2 PAM-2 | D2 ag-2
Cc1ccc(C(=O)COC(=O)CSc2cccc3cccnc23)c(C)c1 | nt | nt | nt | 57 | i
CSc1cccc(NC(=S)NCCCN2CCN(c3ccc(F)cc3)CC2)c1 | 43.0 | i | i | i | i
Nc1nnc(SCC(=O)NNC(=O)c2ccc(F)cc2)s1 | i | i | i | i | i
CC(O)CNCCCOc1ccc(Cl)cc1C(C)(C)C (stereo unspecified) | i | i | i | i | i
COC(=O)c1ccccc1NC(=O)Cn1cc(S(=O)(=O)Cc2ccccc2F)c2ccccc21 | nt | i | i | nt | nt
Cc1ccc(NC(=O)COC(=O)c2cccc3c2C(=O)c2ccccc2C3=O)c(C)c1 | i | i | i | 56 | i
CCOc1ccc(NC(=S)N2CCN(S(=O)(=O)c3ccccc3)CC2)cc1 | i | 39.4 | i | i | i
CCOc1ccccc1N1CCN(C(=O)c2cc3c(s2)CCC3)CC1 | 35 | i | i | i | i
Cc1cc(C)n2nc(C(=O)OCC(=O)Nc3ccc(C)c(F)c3)nc2n1 | nt | nt | nt | i | i
Fc1ccccc1CNc1ncnc2sccc12 | i | i | i | i | i
N/C(=N\OC(=O)c1ccc(Cl)c([N+](=O)[O-])c1)c1ccccn1 | i | i | 36 | ? | i
CCn1cc([N+](=O)[O-])c(C(=O)Nc2ccn(Cc3ccccc3F)n2)n1 | i | i | i | i | i
CCc1ccc(CNC(=O)c2ccc(OC)c(OC3CCN(C(C)C)CC3)c2)nc1 | 42 | i | i | i | i
CC(=O)c1cccc(NC(=O)c2ccc(-c3ccccc3[N+](=O)[O-])o2)c1 | 33 | i | i | i | i
O=C1CC(c2nc3ccccc3n2CCCCOc2ccccc2)CN1c1ccccc1Cl (stereo unspecified) | nt | i | i | nt | nt
Cn1c2ccc(F)cc2c2nnc(SCCN3CCOCC3)nc21 | 35.3 | i | i | i | i
Cc1cc(NC(=O)NCc2ccc3c(c2)CCN3C(=O)c2ccccc2)ccc1Br | nt | i | i | nt | nt
Cc1ccc(NC(=O)c2cc(S(=O)(=O)N3CCCCC3)c[nH]2)cc1N(C)C | nt | i | i | nt | nt
CCCNC(=O)Cn1c(=O)/c(=C\c2ccc(-c3ccc([N+](=O)[O-])cc3)o2)s/c1=C\C(=O)C(C)(C)C | 53.8 | 93.3 | i | i | i
O=C(c1cccc(COc2cccc3ccccc23)c1)N1CCCC1 | i | i | 48 | i | i
CCn1c(C(=O)N2CCCC(C(=O)NCCCOC)C2)cc2sccc21 (stereo unspecified) | nt | i | i | nt | nt
CCOc1ccccc1C(=O)Nc1c(NC)c2ccccc2oc1=O | nt | i | i | nt | nt
COc1ccccc1NS(=O)(=O)c1cccc(C(=O)NCC(c2ccccc2OC)N2CCCC2)c1 (stereo unspecified) | i | i | i | i | i
COc1cccc(CNCCSc2nnnn2C)c1OCc1ccc(Cl)cc1 | nt | i | i | nt | nt
COC(=O)[C@@H]1[C@H]2C[C@H]3c4[nH]c5ccccc5c4CCN3C[C@@H]2CC[C@@H]1O | 58 | i | i | i | i
SMILES | D2 antag | D2 ag-1 | D2 PAM-1 | D2 PAM-2 | D2 ag-2
COc1ccc(CNC(=O)C2CCC(=O)N(CCCN3CCCC3=O)C2)cc1 (stereo unspecified) | i | i | i | i | i
C=CCOc1ccccc1CN1CCC(CO)(CCOc2ccccc2)CC1 | 63.8 | i | i | i | i
COc1cc(C(=O)O/N=C2\C=CC(=O)C(C)=C2)cc(OC)c1OC | i | i | i | i | i
CC1=C(C(=O)Nc2cc(C)cc(C)c2)C2(CCCCC2)OC1=O | nt | i | i | nt | nt
Cc1ccc(CNC(=O)c2cc(-c3ccc(C)cc3)nc3n[nH]c(-c4cccc([N+](=O)[O-])c4)c23)cc1 | nt | i | i | nt | nt
Cc1nc(Cl)sc1C(=O)Nc1ccccc1 | i | i | i | i | i
COc1ccc(NS(=O)(=O)c2c(C)cc(C)cc2C)cc1 | 34 | i | i | i | i
CC(=O)c1[nH]c(C)c(C(=O)NCc2ccc(Cl)cc2)c1C | nt | i | i | nt | nt
COc1cccc(N2CCN(Cc3ncc(-c4ccccc4)o3)CC2)c1 | 48.1 | i | i | i | i
O=C(NCc1ccccc1CN1CCCC1)c1ccc(Cl)c(S(=O)(=O)N2CCCC2)c1 | 33 | i | i | i | i
COc1cc(S(=O)(=O)NCc2ccc3c(c2)OCO3)c(OC)cc1C | i | i | i | i | i
COc1ccccc1NS(=O)(=O)c1cccc(C(=O)NC2CCN(Cc3ccccc3)CC2)c1 | 100.5 | i | i | i | i
CN1/C(=C\C=C2/SC(=S)N(CC(=O)O)C2=O)C(C)(C)c2ccccc21 | i | 97 | i | i | i
CC(C)N=c1scc(-c2cccs2)n1/N=C/c1ccc(O)c(O)c1O | i | i | i | 54.6 | ?
CCOc1c(Cl)cc(CNc2ccc3[nH]c(=O)[nH]c3c2)cc1OC | nt | i | i | nt | nt
COc1ccc(C(=O)N2CCN(Cc3cc(OC)ccc3OC)CC2)cc1 | i | i | i | i | i
COC(=O)c1ccccc1NC(=O)NC1CCN(Cc2ccccc2)CC1 | 63.9 | i | i | i | i
COc1ccc(CCNC(=O)CN2C(=O)c3ccccc3S2(=O)=O)cc1 | 34.5 | i | i | i | i
COc1ccc(N2CCN(S(=O)(=O)c3c(C)nc4scc(C)n4c3=O)CC2)cc1 | i | i | i | i | i
CN1CCC(=C2c3ccccc3C=Cc3ccccc32)CC1 | 77 | i | i | i | i
COc1ccccc1OCCSc1nc2ccccc2n1CC(=O)N1CCOCC1 | nt | i | i | nt | nt
O=C(Oc1ccccc1F)c1nc(SCc2ccccc2F)ncc1Cl | nt | i | i | nt | nt
O=C(O)CC(NC(=O)c1ccco1)c1ccco1 (stereo unspecified) | i | i | i | i | i
NC(N)=N/N=C/c1ccc(OS(=O)(=O)c2ccccc2)cc1 | 30.2 | i | i | i | i
CCc1nc2nc(C)c(NS(=O)(=O)c3cccs3)c(=O)n2[nH]1 | i | i | 51.4 | i | i
SMILES | D2 antag | D2 ag-1 | D2 PAM-1 | D2 PAM-2 | D2 ag-2
COc1cc(C(=O)NCC(=O)N/N=C(\C)Cc2ccccc2)cc(OC)c1OC | i | i | 37 | i | i
Cc1nc(-c2ccc(F)cc2)sc1CCNC(=O)c1ccco1 | nt | nt | i | nt | nt
O=S(=O)(NCCc1nnc2ccc(SCc3c(F)cccc3Cl)nn12)c1ccccc1 | nt | i | i | nt | nt
C=CCN(CC=C)CCOc1cccc2ccccc12 | i | 35 | i | i | i
Cc1ccc(CSc2sc(C(=O)c3ccccc3)c(N)c2C#N)cc1 | i | i | i | i | i
CN(C)S(=O)(=O)c1cccc(NC(=S)NCCc2ccccn2)c1 | i | i | i | i | i
c1cnc2ccc(C(c3nnnn3C3CCCCC3)N3CCN(C4CCCCC4)CC3)cc2c1 (stereo unspecified) | nt | nt | nt | i | i
O=C1C2C3C=CC(C3)C2C(=O)N1c1ccccc1 (stereo unspecified) | nt | nt | nt | i | i
CCOc1ccc(CN(C)c2nc(-c3cccnc3)nc3ccccc23)cc1OC | 36 | i | i | i | i
COc1ccc(C2=Nn3c(nnc3-c3ccccn3)SC2)cc1OC | i | i | i | i | i
